Compound activity as filed in PubChem.
TGFb inhibitor: qHTS for Inhibitors of TGF-b; HepG2 CAGA-GFP TGF-b/SMAD3 reporter, GFP fluorescence, 18 h; TGF-beta stimulated, 500 pg/mL final; Potency, µM (top dose mostly 46.1 µM), for inactives: at the top dose activity, negative = inhibition, most hits filed as inhibitors; 410,000 tested, 1.2% active; also: % is scaled to controls: 0 for no effect and ±100 for the full control effect; nearly all actives have a fitted effect of over 65% in size
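Cell-based qHTS in HEPG2 carrying a CAGA-GFP Smad reporter; compounds added before 500 pg/mL final TGF-beta, 18 h incubation at 37 degrees C, GFP fluorescence quantified per cell by imaging cytometry.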
ATXN2 expr inh: Primary qHTS for Inhibitors of ATXN expression | 360,000 tested, 0.72% active | HEK-293 ATXN2-luciferase reporter, luminescence, 24 h | Potency, µM (top dose mostly 57 µM), for inactives: top-dose activity change, negative = inhibition, actives largely listed as inhibitors | AID 1745845, 2022; also: % is scaled to controls: 0 for no effect and ±100 for the full control effect; nearly all actives have a fitted effect of over 55% in size
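ATXN2-luciferase reporter cells (luciferase flanked by upstream and downstream ATXN2 gene portions) were treated 24 h at 37 °C with compounds at up to 57 uM. SteadyGlo luminescence gave expression; GF-AFC fluorescence gave viability.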
RORgamma inh: qHTS for inhibitors of ROR gamma transcriptional activity; AID 2551, 2010; Drosophila S2 Gal4-RORgamma UAS-luciferase reporter, 20 h; 310,000 tested, 5.4% active; Potency, µM (titrated, usually from 53.6 µM), for inactives: at the top dose activity change, negative = inhibition, usual class: inhibitors; Nuclear receptor ROR-gamma (Mus musculus), P51450; also: % is scaled to controls: 0 for no effect and ±100 for the full control effect; nearly all actives have a fitted effect of over 60% in size
Target sequence (P51450 whole entry, looked up, the tested form may be a part): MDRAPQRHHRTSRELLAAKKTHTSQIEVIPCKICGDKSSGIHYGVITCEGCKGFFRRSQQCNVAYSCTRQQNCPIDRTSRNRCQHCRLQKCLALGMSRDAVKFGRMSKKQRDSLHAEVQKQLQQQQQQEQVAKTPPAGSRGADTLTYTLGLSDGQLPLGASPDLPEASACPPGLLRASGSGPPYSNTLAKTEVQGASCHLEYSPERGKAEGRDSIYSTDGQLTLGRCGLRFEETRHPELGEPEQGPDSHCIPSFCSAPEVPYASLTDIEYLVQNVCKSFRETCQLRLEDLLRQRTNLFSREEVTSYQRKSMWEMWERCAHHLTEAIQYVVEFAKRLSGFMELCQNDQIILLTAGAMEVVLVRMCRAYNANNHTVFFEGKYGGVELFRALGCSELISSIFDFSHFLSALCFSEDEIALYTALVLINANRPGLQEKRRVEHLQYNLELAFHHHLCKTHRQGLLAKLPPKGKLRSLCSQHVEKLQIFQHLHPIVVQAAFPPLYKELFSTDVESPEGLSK
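Read-out: Photinus luciferase luminescence; inhibitors lower reporter signal. Insect Schneider cells with Gal4-ROR gamma fusion under metallothionein promoter, UAS reporter; 700 uM final copper sulfate induction, 20 hr, ambient temperature.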
S2 tox: Viability Counterscreen for Primary qHTS for Inhibitors of ATXN expression; S2 cells (HEK-293 line with an ATXN2-luciferase reporter) viability, CellTiter-Fluor protease fluorescence, 24 h; Potency, µM (doses to about 56.7 µM), usual class: cytotoxic; 400,000 tested, 0.49% active; also: nearly all actives have a fitted effect of over 40% in size
Gal4-VP16 FLuc: VP16 counterscreen qHTS for inhibitors of ROR gamma transcriptional activity. Drosophila S2 Gal4-VP16 UAS-luciferase, luminescence, 20 h. Potency, µM (titrated, usually from 53.6 µM), inactives show at the top dose activity, negative = inhibition, actives largely listed as inhibitors. 310,000 tested, 3.5% active. AID 2546, 2010;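 also: Gal4-VP16 expression switched on by copper sulfate through the metallothionein promoter; % is scaled to controls: 0 for no effect and ±100 for the full control effect; nearly all actives have a fitted effect of over 50% in size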
HepG2 tox: qHTS for Inhibitors of TGF-b: Cytotox Counterscreen; HepG2 CAGA-GFP viability, ATP luminescence, 18 h; Potency, µM (doses to about 46.1 µM), for the others: top-dose activity change, negative = cytotoxicity, most hits filed as cytotoxic; 410,000 tested, 0.76% active; AID 588856, 2011
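CellTiter-Glo luminescence gave cytotoxicity after 18 hours at 37 degrees C. The cells were HepG2 CAGA-GFP in 1% FBS DMEM, stimulated with 500 pg/mL TGF-beta after compound addition. %Activity was normalised to no-cell wells (complete cell-killing) and DMSO (no toxicity), and curves were fitted and classified.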
Starred values were filed as active, the others as inactive; i = inactive; u = inconclusive; x = no result given. The list is not random: actives were taken first. Their share in the collection is about 6.1%. Calls follow the shape of the dose curve; as a rule, active = well fitted curve in the direction sought with a large enough effect; inconclusive = small, poorly fitted or top-dose-only effect, or another doubt; inactive = no such curve, though single readings can be large; an effect the other way counts as inactive or inconclusive. Potency is read from the fitted curve at half-maximal effect.

SMILES | TGFb inhibitor | ATXN2 expr inh | RORgamma inh | S2 tox | Gal4-VP16 FLuc | HepG2 tox
COc1ccc(CNC(=O)c2sc3nc[nH]c(=O)c3c2C)cc1 | 15% | x | x | x | x | 2%
Cc1ccc(CC2CC(=O)N(c3nc4ccccc4n3C)C2=O)cc1 (stereo not given) | -8% | 24% | 13µM* | i | u | -40%
O=S1(=O)CCOC[C@H](c2ccccc2)N1Cc1ccc(F)cc1 | -23% | x | x | x | x | -15%
Cn1nnc(NC(=S)NC(=O)c2cc3ccccc3o2)n1 | -24% | x | 1.1µM* | i | 6.3µM* | -13%
Clc1cccc(CSc2nnc(-c3c[nH]c4ccccc34)o2)c1 | u | 13% | -21% | i | -9% | 13µM*
Cn1c(SCc2nnc(-c3ccc(F)cc3)o2)nnc1C1COc2ccccc2O1 (stereo not given) | -24% | -5% | 6% | i | -3% | 0%
Cc1c(/C=N/Nc2nc3ccccc3[nH]2)c2ccccc2n1C | u | -25% | 5µM* | u | u | -32%
COc1ccc2nc(C)cc(N/N=C/c3cccc(OC)c3O)c2c1 | u | u | u | x | 11µM* | -101%
CCN(CC)CCCNC(=O)Cn1nc(C)n2c(cc3sccc32)c1=O | -26% | x | x | x | x | -8%
CN(C)c1ccc(-c2nccc(NCc3ccccc3)n2)cc1 | x | x | -7% | x | -10% | x
Cc1nc(=S)c2ccccc2[nH]1 | 4% | 10% | 10µM* | i | u | -3%
CCCN1/C(=C2/SC(=S)N(CC)C2=O)C=Cc2ccccc21 | -17% | -7% | -4% | u | 1% | -27%
COc1ccc(-c2cc(C(=O)Nc3ccc(S(=O)(=O)Nc4ncccn4)cc3)c3ccccc3n2)cc1 | -13% | 6% | 38% | i | -5% | -2%
CCn1cc2nc(SCc3ccc(F)cc3)n(Cc3ccc(Cl)cc3)c(=O)c2n1 | -16% | -10% | x | i | x | 2%
CC(C)Oc1ccc(F)cc1-c1cc(C(=O)N2CCc3ccccc3C2)[nH]n1 | 14µM* | u | x | u | x | -33%
Cc1cccc(NC(=S)N(CCN(C)C)C(C)c2ccccn2)c1 (stereo not given) | 12% | 3% | 11µM* | i | -13% | -6%
Cc1c(Cl)c(-c2n[nH]c(=S)n2-c2ccc(F)cc2)nn1C | -2% | 10% | 13µM* | i | -4% | -14%
S=C(Nc1cccc(Cl)c1)N(CCCN1CCCC1)Cc1cccn1Cc1ccc(Cl)cc1 | u | 32µM* | 18µM* | 28µM* | u | 25µM*
CSc1nccc(N2CCN(c3ccc(F)cc3)CC2)n1 | u | -18% | u | i | 13µM* | -18%
Cc1ccc(CNc2nc3ccccc3n2C)cc1 | 11% | 7% | 10µM* | i | u | -12%
C[C@@H]1CCC2[C@@H](C)[C@@H](O)O[C@@H]3O[C@@]4(C)CC[C@@H]1[C@@]23OO4 (stereo not given in full) | x | x | -7% | x | -25% | x
Oc1ccc(Cl)cc1/C=C/c1ccc2cccc(O)c2n1 | u | -20% | 3.2µM* | u | 4.5µM* | -65%
CCN(Cc1nc(-c2ccc(OC)cc2)oc1C)S(=O)(=O)c1ccc(Cl)cc1 | u | x | x | x | x | -32%
